About 410 targets per protein were measured; listed, in parts, are those with the strongest signals and a random draw of the rest.
Experiments:
Assay in all cases: glycan array binding signal (z-score within array); higher = stronger binding
Conditions in all cases: glycan notation: IUPAC condensed, linker removed
[1] = target: Fuc(a1-2)Gal(b1-3)GlcNAc(b1-2)Man(a1-3)[Fuc(a1-2)Gal(b1-3)GlcNAc(b1-2)Man(a1-6)]Man(b1-4)GlcNAc(b1-4)GlcNAc
Outline: (§1)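 The binding signal is a Z-score computed within each array. Data were drawn from 3228 arrays in the Consortium for Functional Glycomics database, restricted to those with a known protein sequence. Scores were averaged over arrays of the same protein sequence at different concentrations or buffers, and over linkers, and negative values can be taken as non-binding.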

[2] = target: Fuc(a1-2)Gal(b1-3)GlcNAc(b1-3)Gal(b1-4)Glc
Outline: as §1

[3] = target: Fuc(a1-2)Gal(b1-3)GlcNAc(b1-3)[Fuc(a1-3)[Gal(b1-4)]GlcNAc(b1-6)]Gal(b1-4)Glc
Outline: as §1

[4] = target: Fuc(a1-2)Gal(b1-3)[Fuc(a1-4)]GlcNAc(b1-2)Man(a1-3)[Fuc(a1-2)Gal(b1-3)[Fuc(a1-4)]GlcNAc(b1-2)Man(a1-6)]Man(b1-4)GlcNAc(b1-4)GlcNAc
Outline: as §1

[5] = target: Fuc(a1-2)Gal(b1-4)Glc
Outline: as §1

[6] = target: Fuc(a1-2)Gal(b1-4)GlcNAc(b1-2)[Fuc(a1-2)Gal(b1-4)GlcNAc(b1-4)]Man(a1-3)[Fuc(a1-2)Gal(b1-4)GlcNAc(b1-2)Man(a1-6)]Man(b1-4)GlcNAc(b1-4)GlcNAc
Outline: as §1

[7] = target: Fuc(a1-2)Gal(b1-4)[Fuc(a1-3)]GlcNAc(b1-3)GalNAc
Outline: as §1

[8] = target: Fuc(a1-2)[Gal(a1-3)]Gal(b1-3)GlcNAc
Outline: as §1

[9] = target: Fuc(a1-2)[Gal(a1-3)]Gal(b1-4)GlcNAc
Outline: as §1

[10] = target: Fuc(a1-2)[GalNAc(a1-3)]Gal(b1-3)GlcNAc(b1-2)Man(a1-3)[Fuc(a1-2)[GalNAc(a1-3)]Gal(b1-3)GlcNAc(b1-2)Man(a1-6)]Man(b1-4)GlcNAc(b1-4)[Fuc(a1-6)]GlcNAc
Outline: as §1

[11] = target: Fuc(a1-2)[GalNAc(a1-3)]Gal(b1-4)GlcNAc
Outline: as §1

[12] = target: Fuc(a1-2)[GalNAc(a1-3)]Gal(b1-4)GlcNAc(b1-2)Man(a1-3)[Fuc(a1-2)[GalNAc(a1-3)]Gal(b1-4)GlcNAc(b1-2)Man(a1-6)]Man(b1-4)GlcNAc(b1-4)GlcNAc
Outline: as §1

[13] = target: Fuc(a1-3)[Gal3S(b1-4)]GlcNAc6S
Outline: as §1

[14] = target: Gal(a1-3)Fuc(a1-2)Gal(b1-4)GlcNAc(b1-3)[Gal(a1-3)Fuc(a1-2)Gal(b1-4)GlcNAc(b1-6)]GalNAc
Outline: as §1

[15] = target: Gal(a1-3)Gal(b1-4)GlcNAc
Outline: as §1

[16] = target: Gal(a1-3)[Gal(a1-4)]Gal(b1-4)GlcNAc
Outline: as §1

[17] = target: Gal(a1-4)Gal(b1-4)Glc
Outline: as §1

[18] = target: Gal(a1-4)Gal(b1-4)GlcNAc
Outline: as §1

[19] = target: Gal(a1-4)Gal(b1-4)GlcNAc(b1-3)Gal(b1-4)Glc
Outline: as §1

[20] = target: Gal(b1-3)GlcNAc(b1-2)[Gal(b1-3)GlcNAc(b1-6)]Man(a1-6)[Gal(b1-3)GlcNAc(b1-2)Man(a1-3)]Man(b1-4)GlcNAc(b1-4)GlcNAc
Outline: as §1

[21] = target: Gal(b1-3)GlcNAc(b1-3)Gal(b1-4)GlcNAc
Outline: as §1

[22] = target: Gal(b1-4)Gal
Outline: as §1

[23] = target: Gal(b1-4)Glc6S
Outline: as §1

[24] = target: Gal(b1-4)GlcNAc(b1-3)Gal(b1-4)GlcNAc
Outline: as §1

[25] = target: Gal(b1-6)Gal
Outline: as §1

[26] = target: Gal3S(b1-4)[Fuc(a1-3)]Glc6S
Outline: as §1

[27] = target: Gal4S(b1-4)GlcNAc
Outline: as §1

[28] = target: Gal6S(b1-4)Glc
Outline: as §1

[29] = target: GalNAc(b1-3)Gal
Outline: as §1

[30] = target: GalNAc(b1-4)Gal(b1-4)Glc
Outline: as §1

[31] = target: Glc(b1-4)Glc
Outline: as §1

[32] = target: Glc(b1-6)Glc
Outline: as §1

[33] = target: GlcNAc(a1-6)Gal(b1-4)GlcNAc
Outline: as §1

[34] = target: GlcNAc(b1-2)[GlcNAc(b1-4)]Man(a1-3)[GlcNAc(b1-4)][GlcNAc(b1-2)[GlcNAc(b1-6)]Man(a1-6)]Man(b1-4)GlcNAc(b1-4)GlcNAc
Outline: as §1

[35] = target: GlcNAc(b1-4)Gal(b1-4)GlcNAc
Outline: as §1

[36] = target: Man(a1-2)Man(a1-3)[Man(a1-2)Man(a1-6)]Man(a1-6)[Man(a1-2)Man(a1-2)Man(a1-3)]Man(b1-4)GlcNAc(b1-4)GlcNAc
Outline: as §1

[37] = target: Man(a1-3)[Man(a1-6)]Man(a1-6)[Man(a1-2)Man(a1-3)]Man(b1-4)GlcNAc(b1-4)GlcNAc
Outline: as §1

[38] = target: Neu5Ac(a2-3)Gal(b1-3)GalNAc(b1-3)Gal(a1-4)Gal(b1-4)Glc
Outline: as §1

[39] = target: Neu5Ac(a2-3)Gal(b1-3)GlcNAc(b1-3)GalNAc
Outline: as §1

[40] = target: Neu5Ac(a2-3)Gal(b1-4)GlcNAc(b1-6)[Neu5Ac(a2-3)Gal(b1-3)]GalNAc
Outline: as §1

[41] = target: Neu5Ac(a2-3)Gal(b1-4)[Fuc(a1-3)]GlcNAc(b1-3)Gal
Outline: as §1

[42] = target: Neu5Ac(a2-3)Gal(b1-4)[Fuc(a1-3)]GlcNAc(b1-3)GalNAc
Outline: as §1

[43] = target: Neu5Ac(a2-6)Gal(b1-4)GlcNAc(b1-2)Man(a1-3)[Neu5Ac(a2-6)Gal(b1-4)GlcNAc(b1-2)Man(a1-6)]Man(b1-4)GlcNAc(b1-4)GlcNAc
Outline: as §1

[44] = target: Neu5Ac(a2-6)Gal(b1-4)GlcNAc(b1-3)Gal(b1-4)GlcNAc(b1-3)Gal(b1-4)GlcNAc
Outline: as §1

[45] = target: Neu5Ac9Ac(a2-3)Gal(b1-4)GlcNAc
Outline: as §1

B1: DCL-1 (Homo sapiens), Q8IX05 (protein)
chain: MLRAALPALLLPLLGLAAAAVADCPSSTWIQFQDSCYIFLQEAIKVESIEDVRNQCTDHGADMISIHNEEENAFILDTLKKQWKGPDDILLGMFYDTDDASFKWFDNSNMTFDKWTDQDDDEDLVDTCAFLHIKTGEWKKGNCEVSSVEGTLCKTAIPYKRKYLSDNHILISALVIASTVILTVLGAIIWFLYKKHSDSRFTTVFSTAPQSPYNEDCVLVVGEENEYPVQFD
- glycan array binding signal (z-score) [1]: 0.687
- glycan array binding signal (z-score) [2]: -0.715
- glycan array binding signal (z-score) [3]: 0.156
- glycan array binding signal (z-score) [4]: -0.488
- glycan array binding signal (z-score) [5]: 0.028
- glycan array binding signal (z-score) [6]: -0.471
- glycan array binding signal (z-score) [7]: 1.87
- glycan array binding signal (z-score) [8]: 3.01
- glycan array binding signal (z-score) [9]: -0.77
- glycan array binding signal (z-score) [10]: -0.151
- glycan array binding signal (z-score) [11]: -0.734
- glycan array binding signal (z-score) [12]: 0.221
- glycan array binding signal (z-score) [13]: -0.491
- glycan array binding signal (z-score) [14]: 0.69
- glycan array binding signal (z-score) [15]: 0.709
- glycan array binding signal (z-score) [16]: -0.245
- glycan array binding signal (z-score) [17]: -0.289
- glycan array binding signal (z-score) [18]: 0.053
- glycan array binding signal (z-score) [19]: -0.496
- glycan array binding signal (z-score) [20]: 2.22
- glycan array binding signal (z-score) [21]: -0.606
- glycan array binding signal (z-score) [22]: -0.028
- glycan array binding signal (z-score) [23]: 0.595
- glycan array binding signal (z-score) [24]: 2.35
- glycan array binding signal (z-score) [25]: -0.915
- glycan array binding signal (z-score) [26]: 0.532
- glycan array binding signal (z-score) [27]: -0.14
- glycan array binding signal (z-score) [28]: 0.156
- glycan array binding signal (z-score) [29]: -0.083
- glycan array binding signal (z-score) [30]: -0.041
- glycan array binding signal (z-score) [31]: -0.786
- glycan array binding signal (z-score) [32]: -0.407
- glycan array binding signal (z-score) [33]: 6.83
- glycan array binding signal (z-score) [34]: 0.126
- glycan array binding signal (z-score) [35]: -0.427
- glycan array binding signal (z-score) [36]: 2.43
- glycan array binding signal (z-score) [37]: 10.6
- glycan array binding signal (z-score) [38]: 3.04
- glycan array binding signal (z-score) [39]: -0.021
- glycan array binding signal (z-score) [40]: 0.223
- glycan array binding signal (z-score) [41]: 0.066
- glycan array binding signal (z-score) [42]: 5.12
- glycan array binding signal (z-score) [43]: 0.079
- glycan array binding signal (z-score) [44]: -1.67
- glycan array binding signal (z-score) [45]: 2.38

From the supplement of paper PMC8728848
